The values that follow come from PubChem BioAssay (Tox21).

Unmarked numbers belong to inactive results. Entries that show only a call come without a potency. The source made the active and inactive calls. Calls come from the whole dose curve; as a rule, active = well fitted activation curve with a large enough effect in the repeat runs; inconclusive = weak or mixed curves; inactive = flat fitted curve, though single readings scatter.

The assay in a line: A CellTox Green Cytotoxicity Assay to monitor cytotoxicity in HEK293 cells - 0 hour (AID 1224869). Note: nearly all actives have a fitted effect of over 50% in size. To be noted: CellTox Green fluorescence; series mostly up to 76.8 µM; cytotoxicity: at the top concentration. The source says:
National Center for Advancing Translational Sciences [NCATS]
NIH Chemical Genomics Center [NCGC]
U.S. Environmental Protection Agency [EPA]
National Institutes of Environmental Health Sciences [NIEHS]
National Toxicology Program [NTP]
Cell-based models are critical for drug discovery. Determining the natural cytotoxic effects resulting from test compounds is an essential research activity. A CellTox Green Cytotoxicity Assay to monitor cytotoxicity in real time of continues cell culture during 40 hours of the compound treatment was used to screen Tox21 10K library compounds in Hek293 cells. CellTox Green Cytotoxicity Assay is a nonlytic, homogeneous, biofluorescent method to measure cytotoxicity in cell culture after experimental manipulation. The assay system uses a proprietary asymmetric cyanine dye that is excluded from viable cells but preferentially stains the dead cell's DNA. […] Viable cells produce no appreciable increases in fluorescence. Therefore, the fluorescence signal produced by the binding interaction with dead cell DNA is proportional to cytotoxicity.
The mixture of Hek293 cell suspension and reagents were dispensed at 600cells/6 ul/well in 1536-well tissue culture treated black solid bottom plates using a Multidrop dispenser. After the assay plates were incubated at a 37 C/5% CO2 incubator for 5 hours, 23 nL of compounds dissolved in DMSO, positive and negative controls was transferred to the assay plate by a pintool work station. The plates were incubated at 37 C for 40 hours. The fluorescence intensity were measured at 0h, 8h, 16h, 24h, 32h and 40h time points using ViewLux plate reader during compound treatment.
For `O=C(c1cc(O)c(O)c(O)c1)c1ccc(O)c(O)c1O`, the Potency result was “inactive”. Regarding `CCc1ccccc1O`, the Potency result is “inactive”. Still for that read-out and setting: the entry for `O=C1N=C(O)CN1/N=C/c1ccc(-c2ccc([N+](=O)[O-])cc2)o1` is “inactive”. Same read-out and setting: the entry for `CC1Cc2ccccc2N1NC(=O)c1ccc(Cl)c(S(N)(=O)=O)c1` (stereo not given) is “inactive”; for `O=C(O)c1ccc([N+](=O)[O-])cc1` it is “inactive”; for `O=C(Oc1ccccc1)c1ccc(O)cc1` it is “inactive”.

Regarding `Cc1cc(O)c2c(c1)C(=O)c1cc(O)cc(O)c1C2=O`, the Potency result is “inactive”. Same read-out and setting: the entry for `CC(C)(N=C=O)c1cccc(C(C)(C)N=C=O)c1` is “inactive”; for `c1ccc2[nH]cnc2c1` it is “inactive”; for `c1ccc2ccccc2c1` it is “inactive”. The same measure, in the same setting: the entry for `Oc1c(Cl)cc(Cl)c(Cl)c1Cl` is “inactive”.

On to `NCc1cccc(CN)c1`, for which the “cytotoxicity” value was 2.37%.

In the case of `CS(=O)(=O)Nc1ccc([N+](=O)[O-])cc1Oc1ccccc1`, the Potency entry was “inactive”.

For `CCCCOCCOCCOC(=O)CCCCC(=O)OCCOCCOCCCC`, the Potency entry was “inactive”. The same measure, in the same setting: the entry for `Cc1ccc(N)c(S(=O)(=O)O)c1` is “inactive”; for `Cc1cc(O)cc(C)c1Cl` it is “inactive”; for `COC(=O)c1ccccc1O` it is “inactive”. On the same count and under the same terms, the result for `CC(=O)CCc1ccccc1` reads “inactive”; that for `CC#C[C@]1(O)CC[C@H]2[C@@H]3CCC4=CC(=O)CCC4=C3[C@@H](c3ccc(N(C)C)cc3)C[C@@]21C`, “inactive”. On the same count and under the same terms, the result for `C=C1CC[C@H](O)CC1=C/C=C1\CCC[C@]2(C)[C@@H]([C@H](C)/C=C/[C@H](C)C(C)C)CC[C@@H]12` reads “inactive”. On to `CC1(C)O[C@@H]2C[C@H]3[C@@H]4C[C@H](F)C5=CC(=O)CC[C@]5(C)[C@H]4[C@@H](O)C[C@]3(C)[C@]2(C(=O)CO)O1`, for which the “cytotoxicity” value is 4.03% [at 35.3 µM]. As to `C=C(C)C(=O)OCCCCCCCCCCCC`, the Potency entry is “inactive”. Still for that read-out and setting: the entry for `CC(C)NCC(O)COc1cccc2ccccc12` (stereo not given) is “inactive”. For the molecule `CC1=CC[C@H]2C[C@@H]1C2(C)C`, the Potency result is “inactive”. Still for that read-out and setting: the entry for `O=Nc1ccc(O)cc1` is “inactive”; for `C[C@@H](O)[C@H]1C(=O)N2C(C(=O)O)=C(S[C@@H]3CN[C@H](C(=O)N(C)C)C3)[C@H](C)[C@H]12` it is “inactive”; for `C=CC(=O)OCCCCCCCC(C)C` it is “inactive”.

Regarding `S=c1nc[nH]c2nc[nH]c12`, the Potency entry is “inactive”. Still for that read-out and setting: the result for `CCCCC(CC)COC(=O)/C=C\C(=O)OCC(CC)CCCC` (stereo not given) reads “inactive”; that for `CCCCNC(N)=O`, “inactive”.

With `CN(CCOc1ccc(CC2SC(=O)NC2=O)cc1)c1ccccn1` (stereo not given), the Potency entry is “inactive”. On the same count and under the same terms, the result for `CCCCCCCCCCCCOCC1CO1` (stereo not given) reads “inactive”; that for `NC(=O)NNc1ccccc1`, “inactive”. As to `O=S(=O)(O)c1cc(S(=O)(=O)O)c2c(N=Nc3ccccc3)c(O)ccc2c1`, the Potency entry was “inactive”. The same measure, in the same setting: the entry for `C=C1C2CCC(C2)C1(C)C` (stereo not given) is “inactive”; for `OC[C@@H](O)[C@@H](O)[C@H](O)[C@@H](O)CO` it is “inactive”; for `Clc1cc(Cl)c(Cl)cc1Cl` it is “inactive”. Turning to `Nc1nc2ncc(CNc3ccc(C(=O)N[C@@H](CCC(=O)O)C(=O)O)cc3)nc2c(=O)[nH]1`, the Potency entry was “inactive”. Same read-out and setting: the result for `CCCCOCCO` reads “inactive”; that for `CS(=O)(=O)c1ccc([C@@H](O)[C@@H](CO)NC(=O)C(Cl)Cl)cc1`, “inactive”.
